Our source for the growth inhibition values is PubChem BioAssay (NCI).

Compounds without any hit were thinned out: in the full panel of roughly 79,000, 15% have a hit. A number with no mark means an inactive call. Active and inactive are the calls of the source. Rule as the data show it: active = growth inhibition above about 70%; inactive = the rest.

Assay [1] is described as follows: NCI Yeast Anticancer Drug Screen. Data for the rad50 strain (AID 155).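 Also: 0% = growth of vehicle-only cultures of the same strain.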 The conditions noted are these: S. cerevisiae rad50 strain growth inhibition; at 50.0 µM; hits give high values. Put shortly:
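Growth of the mutant yeast was measured after compound exposure and referenced to vehicle-treated cultures.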

Assay [2] in a line: NCI Yeast Anticancer Drug Screen. Data for the mec2-1 strain (AID 157). The conditions noted are these: S. cerevisiae mec2-1 strain, at 50.0 µM, hits give high values. In a few lines:
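Mutant yeast (mec2-1) grown with compound; growth inhibition relative to vehicle control reported.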

A short description of assay [3]: NCI Yeast Anticancer Drug Screen. Data for the sgs1 mgt1 strain (AID 161).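 Also: 0% = growth of cultures given vehicle only.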 The conditions noted are these: S. cerevisiae sgs1 mgt1 strain, at 50.0 µM, hits give high values. Put shortly: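 Compounds are added to genetically altered yeast, and growth is compared with cultures given vehicle alone to give percent inhibition.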
Assay [4] can be described thus: NCI Yeast Anticancer Drug Screen. Data for the cln2 rad14 strain (AID 165).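 Also: 0% = growth equal to vehicle treated cultures.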 As to conditions: S. cerevisiae cln2 rad14 strain, at 50.0 µM, hits give high values. Put shortly:
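Readout is yeast growth inhibition versus vehicle-treated controls, using a strain with cln2 and rad14 alterations exposed to compound.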

Assay [5] in a line: NCI Yeast Anticancer Drug Screen. Data for the bub3 strain (AID 167). The conditions noted are these: S. cerevisiae bub3 mutant strain, at 50.0 µM, hits give high values. Put shortly:
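Whole-cell yeast assay. The mutant strain was incubated with compounds, and growth inhibition was determined by comparison with vehicle-treated cells.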

A short description of assay [6]: NCI Yeast Anticancer Drug Screen. Data for the mlh1 rad18 strain (AID 175). As to conditions: S. cerevisiae mlh1 rad18 strain growth inhibition; at 50.0 µM; hits give high values. In a few lines: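 Genetically defined yeast (DNA repair-deficient) exposed to compounds; growth inhibition determined relative to vehicle.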

With `NNc1[nH]c(=S)[nH]c1C(N)=O`, the growth inhibition in assay [1] is -29.6%; in assay [2] it was -8.5%; in assay [3], -21.4%; in assay [4], -7.65%; in assay [5] it was -22.1%; in assay [6], -11.7%.

On to `Cc1coc2c1C(OC(=O)C(C)C)C1(C)C(C)CCC(O)C1C2=O` (centres undefined), for which the growth inhibition in assay [1] was 9.2%; in assay [2], -6.4%; in assay [3], 31.5%; in assay [4] it was 10.7%; in assay [5] it was -1.3%; in assay [6] it was -37.1%.

On to `COc1cc(C)c2c(c1C=O)Oc1c(c(C)c(O)c3c1C(O)OC3=O)OC2=O` (centres undefined), for which the growth inhibition in assay [1] was 25.3%; in assay [2], -7.65%; in assay [3] it was 4.85%; in assay [4], 25.6%; in assay [5] it was -4.85%; in assay [6], -60.3%.

Take `Cc1ccc(/C=N/Nc2cnccn2)s1`: the growth inhibition in assay [1] was -30.9%; in assay [2], -25.2%; in assay [3] it was -30.9%; in assay [4], 15.2%; in assay [5], -41.2%; in assay [6], -9.3%.

In the case of `OCc1ccccn1`, the growth inhibition in assay [1] was -10.7%; in assay [2] it was 3.45%; in assay [3], -4.65%; in assay [4] it was -0.25%; in assay [5] it was -3.95%; in assay [6] it was 16.7%.

In the case of `CCCCCCCCCC(O)CC(=O)c1c(O)cccc1O` (centres undefined), the growth inhibition was 69.8% in assay [1]; 77.2% (active) in assay [2]; 82.8% (active) in assay [3]; 86.2% (active) in assay [4]; 82.1% (active) in assay [5]; 78.7% (active) in assay [6].

On to `COc1ccc(/C=c2\[nH]c3nc(=O)c(N4CCOCC4)c(N)n3c2=O)cc1`, for which the growth inhibition in assay [1] is 0.9%; in assay [2], -19.4%; in assay [3] it was 1.6%; in assay [4] it was -11.8%; in assay [5], -26.1%; in assay [6], -10.2%.

Turning to `C=C1C2CCC3C4(C)CCCC(C)(C(=O)O)C4CCC3(C2)C1OC(=O)/C(C)=C/C` (centres undefined), the growth inhibition was 22.4% in assay [1]; 4.85% in assay [2]; -7.05% in assay [3]; 25.1% in assay [4]; 0.75% in assay [5]; -59.4% in assay [6].

Turning to `COc1cc2c3cc1Oc1c(OC)c(OC)cc4c1C(Cc1ccc(O)c(c1)-c1cc(ccc1OC)CC3N(C)CC2)N(C)CC4` (centres undefined), the growth inhibition in assay [1] is -1.25%; in assay [2], -6.75%; in assay [3], -2.15%; in assay [4], 0.5%; in assay [5] it was 8.85%; in assay [6], -13.7%.

Turning to `O=C(O)CCCC(=O)Nn1c(Cc2ccc(Cl)cc2)n[nH]c1=O`, the growth inhibition in assay [1] was 7.75%; in assay [2] it was -13.1%; in assay [3], 34.5%; in assay [4], -6.3%; in assay [5], -7.15%; in assay [6], -1.85%.

On to `N#C/C=C1\C=CC(O)C(O)C1OC1OC(CO)C(O)C(O)C1O` (centres undefined), for which the growth inhibition in assay [1] is 21.6%; in assay [2], 7.3%; in assay [3], 37.9%; in assay [4], 27.6%; in assay [5] it was 12.9%; in assay [6], -62.7%.

Turning to `NC(N)=Nc1ccc(CC(N)C(=O)O)cc1` (centres undefined), the growth inhibition in assay [1] is -0.5%; in assay [2] it was -18.8%; in assay [3], -13.4%; in assay [4], 15.2%; in assay [5], -3.8%; in assay [6], -25.6%.

Regarding `Cc1ccc(/C=C2/N=C(N/N=C\c3ccccc3)NC2=O)cc1`, the growth inhibition in assay [1] is -6.15%; in assay [2], 14.9%; in assay [3], -19.4%; in assay [4], 1.75%; in assay [5], -9.1%; in assay [6], -41.1%.

As to `CCO/C=N\C1=C(C#N)SC2=N/C(=C\c3ccc(OC)cc3)C(=O)N21`, the growth inhibition in assay [1] is -7.4%; in assay [2] it was -25.1%; in assay [3], 7.35%; in assay [4] it was 6.45%; in assay [5] it was -2.1%; in assay [6], -57.8%.

In the case of `O=C(NC1=NC2C=CC([N+](=O)[O-])=CC2S1)C(=O)Nn1c(=S)[nH]c2ccccc2c1=O` (centres undefined), the growth inhibition in assay [1] is 6.8%; in assay [2], -14.9%; in assay [3], 20.2%; in assay [4] it was 10.8%; in assay [5], 20.7%; in assay [6], 24.1%.

On to `CC(C)/C(Cl)=N/OC(=O)Nc1cccc(C(F)(F)F)c1`, for which the growth inhibition in assay [1] is 35.7%; in assay [2] it was 38.3%; in assay [3] it was 85% (active); in assay [4] it was 24.8%; in assay [5], 65.5%; in assay [6] it was -91.7%.

As to `CCOC(=O)c1cc(C)nc2c1c(=O)n(-c1ccccc1)c(=O)n2CCCCN1CCN(c2ncccn2)CC1`, the growth inhibition in assay [1] was 9.75%; in assay [2], -32.4%; in assay [3] it was 12.2%; in assay [4], 7.45%; in assay [5] it was -16.9%; in assay [6], -38.5%.

Consider `O=C1C=CC=C/C1=C1\N=C(c2ccccc2OCC(=O)c2ccc(Br)cc2)SS1`, for which the growth inhibition in assay [1] was 10.1%; in assay [2], 18.1%; in assay [3], 12.8%; in assay [4], 8.75%; in assay [5], -0.75%; in assay [6], -43.5%.

For `CCOC(=O)C(=O)C(CCC(=O)c1ccc2ccccc2c1O)C(=O)OCC` (centres undefined), the growth inhibition in assay [1] was 2.6%; in assay [2], -1.65%; in assay [3], -2.9%; in assay [4], 4.25%; in assay [5] it was 0.5%; in assay [6], -35.9%.
